The values below come from the supplement of paper PMC6555819.

Holding throughout (assay): PBM binding z-score (relative to random genomic background probes); higher = stronger binding; sequences stand for … in GC…GCGATTGACAGCGTAGAATGAAGG
Assay [1] deals with FXR:RXRa (NR concentration 270 nM, RXRa partner concentration 90 nM). Summed up: (§1)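 Custom Agilent 4×180K protein-binding microarrays carried double-stranded probes, each with a 34-nt variable region. These regions held direct-repeat seeds, single-nucleotide variants, half-site ablations and random human genomic background sequences. Ligand-free nuclear receptor dimers were incubated on the arrays for 1 h, antibodies against each partner (one per run) detected binding, and scanned fluorescence was regression-normalized. Binding z-scores take the random background probes as reference.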

Assay [2] has as its system LXRa:RXRa (NR concentration 270 nM, RXRa partner concentration 90 nM). Put shortly: as §1
Assay [3] deals with LXRa homodimer (NR concentration 270 nM). Summed up: as §1
In assay [4] the test system is LXRb:RXRa (NR concentration 270 nM, RXRa partner concentration 90 nM). Put shortly: as §1
Assay [5] has as its system LXRb homodimer (NR concentration 270 nM). Summed up:
as §1

Assay [6] has as its system PPARa:RXRa (NR concentration 270 nM, RXRa partner concentration 90 nM). Summed up:
as §1

For assay [7], the system named is PPARg:RXRa (NR concentration 180 nM, RXRa partner concentration 90 nM). Put shortly: as §1
Assay [8] deals with PPARg:RXRa 270nM:90nM, anti-RXR (NR concentration 270 nM, RXRa partner concentration 90 nM). Put shortly: as §1
In assay [9] the test system is PPARg:RXRa 30nM:10nM, anti-RXR (NR concentration 30 nM, RXRa partner concentration 10 nM). Summed up:
as §1

Assay [10] relates to PPARg:RXRa 90nM:30nM, anti-RXR (NR concentration 90 nM, RXRa partner concentration 30 nM). Summed up: as §1
Assay [11] concerns PPARg:RXRa DBDmut IVT, anti-RXR (DBD mutation: RXRa K156A/R161A, NR concentration 270 nM, RXRa partner concentration 90 nM). Put shortly: as §1
In assay [12] the test system is PPARg:RXRa IVT, anti-PPARg (NR concentration 270 nM, RXRa partner concentration 90 nM). Summed up: as §1
Assay [13] relates to PPARg DBDmut:RXRa IVT, anti-PPARg (DBD mutation: PPARg1 K132A/R137A, NR concentration 270 nM, RXRa partner concentration 90 nM). Put shortly:
as §1

For assay [14], the system named is PPARg DBDmut IVT, anti-PPARg (DBD mutation: PPARg1 K132A/R137A, NR concentration 270 nM). Put shortly: as §1
Assay [15] concerns PPARg homodimer (NR concentration 180 nM). Put shortly:
as §1

For assay [16], the system named is PXR:RXRa (NR concentration 270 nM, RXRa partner concentration 90 nM). Summed up: as §1
The subject of assay [17] is PXR homodimer (NR concentration 270 nM). Put shortly: as §1
Assay [18] concerns RARa:RXR (NR concentration 270 nM, RXRa partner concentration 90 nM). Put shortly: as §1
In assay [19] the test system is RARa homodimer (NR concentration 270 nM). Summed up:
as §1

In assay [20] the test system is RARb:RXRa (NR concentration 270 nM, RXRa partner concentration 90 nM). Put shortly: as §1

For the sequence TCTAGTTGGTCAAAGGTCACACGCTCGAAATGCG, the PBM binding z-score in assay [1] was determined as 6.24; in [2], 5.77; in assay [3] it was 4.22; in [4], 5.45; in assay [5] it was 1.94; in [6], 6.6. The PBM binding z-score in [7] was 12; in assay [8], 10.1; in assay [9] it was 12.1; in [10], 11.5; in assay [11] it was 3.58; in assay [12], 6.36. The PBM binding z-score in [13] is 0.719; in [14] it was 1.69; in assay [15], 5.16; in [16], 6; in assay [17] it was 2.22; in assay [18] it was 7.76. In addition, the PBM binding z-score in assay [19] was 3.91; in assay [20], 4.97.
For the sequence CGTCCAAGGTCAGCAAGTCAGTGAAAGCGACGTG, the PBM binding z-score in assay [1] was 4.99; in assay [2], 3.1; in [3], -0.297; in assay [4], 2.02; in assay [5] it was -0.381; in assay [6] it was 4.25. Moreover, the PBM binding z-score in assay [7] is 2.21; in [8] it was 3.14; in assay [9] it was 0.523; in assay [10] it was 1.9; in assay [11], 2.61; in [12], 2.52. The PBM binding z-score was -0.905 in assay [13]; -1.02 in [14]; 2.24 in [15]; 2.38 in assay [16]; 0.119 in assay [17]; 3.13 in [18]. Besides, the figures for the PBM binding z-score in [19] and in assay [20] were 0.523 and 4.99, respectively.
For the sequence AGAATGAGGTTATCAAGATCAGGGAATTGCGGTC, the PBM binding z-score is 1.64 in [1]; 1.37 in assay [2]; 0.0557 in assay [3]; 1.14 in assay [4]; -0.163 in assay [5]; 2.8 in [6]. Moreover, the PBM binding z-score in assay [7] stood at 1.6; in assay [8], 2.08; in assay [9] it was 0.462; in assay [10], 1.29; in assay [11], 3.5; in assay [12], 2.6. Moreover, the PBM binding z-score in [13] is 0.708; in [14], -0.123; in assay [15] it was 0.956; in assay [16] it was 1.27; in assay [17], 0.0679; in [18], 1.67. Besides, the PBM binding z-score in assay [19] worked out at 0.465; in assay [20], 1.71.
With CTCGAATGGTCGGTTGAGGTGAGTATACGGATAA, the PBM binding z-score in assay [1] was 0.27; in [2], -0.395; in assay [3] it was -0.272; in assay [4] it was -0.377; in [5], -0.349; in [6], -0.259. The PBM binding z-score in assay [7] was -0.0607; in assay [8], -0.192; in assay [9], -0.213; in [10], -0.0856; in assay [11] it was -0.784; in assay [12], 0.126. Also, the PBM binding z-score in [13] is 0.733; in assay [14], 0.405; in assay [15] it was -0.164; in assay [16] it was -0.105; in assay [17], -0.022; in assay [18], 0.211. For the same sequence, the PBM binding z-score in assay [19] was -0.0787; in assay [20], 0.283.
TCAGCTAGGTCAGTTGGTCAGCTAACGAGCTGCC: the PBM binding z-score is 0.695 in assay [1]; 0.358 in [2]; -0.597 in assay [3]; 0.201 in assay [4]; -0.435 in assay [5]; 1.22 in assay [6]. Moreover, the PBM binding z-score in assay [7] was 0.615; in assay [8], 1.71; in assay [9] it was 1.93; in assay [10] it was 1.94; in [11], 2.84; in assay [12] it was 2.65. Moreover, the PBM binding z-score in [13] was -0.243; in assay [14], 0.225; in assay [15], -0.166; in [16], 0.0327; in assay [17], -1.06; in [18], 0.304. The results for the PBM binding z-score in assay [19] and in assay [20] were -0.936 and 3.31, respectively.
Regarding CATACAGGGTCAGCTAGGCGAGAGTAGGGACGGC, the PBM binding z-score in [1] was 4.5; in [2], 2.84; in assay [3], -0.0386; in [4], 2.08; in assay [5], 0.134; in assay [6], 4.19. For the same sequence, the PBM binding z-score in assay [7] is 2.92; in assay [8] it was 2.91; in assay [9], 0.767; in [10] it was 1.75; in [11] it was 1.21; in assay [12], 2.05. In addition, the PBM binding z-score in assay [13] amounted to 0.279; in [14], 0.468; in assay [15], 1.41; in [16] it was 1.83; in [17], 0.199; in assay [18] it was 3.05. Also, the PBM binding z-score was found to be 0.266 in [19] and 4.04 in assay [20].
Consider GCTTACGGGTCAAAGGTTATTGCATGAATAGAAT, for which the PBM binding z-score in [1] turned out to be 7.79; in assay [2], 5.75; in assay [3], 1.09; in assay [4] it was 5.81; in assay [5], 0.701; in assay [6] it was 6.84. Further, the PBM binding z-score in [7] worked out at 11.3; in [8], 9.3; in assay [9], 8.78; in [10], 10.8; in assay [11], 4.96; in assay [12] it was 5.79. Moreover, the PBM binding z-score in [13] turned out to be 2.15; in assay [14] it was 2.94; in assay [15], 3.22; in [16], 6.21; in assay [17] it was 0.728; in [18] it was 8.16. Moreover, the results for the PBM binding z-score in assay [19] and in assay [20] were 1 and 4.49, respectively.
